PubChem BioAssay (NCI)
The panel holds about 79,000 compounds, 15% with a hit somewhere; the sample as a whole holds those more often. Active and inactive are the calls of the source. Rule as the data show it: active = growth inhibition above about 70%; inactive = the rest.

Tests used:
[1] = NCI Yeast Anticancer Drug Screen. Data for the rad50 strain (AID 155);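 also: 0% = growth of vehicle-only cultures of the same strain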; details: S. cerevisiae rad50 strain growth inhibition; at 50.0 µM; stronger effect = higher value
Procedure, shortened: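 Genetically altered yeast (DNA repair pathway); compound treatment; growth inhibition vs vehicle ctrl.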

[2] = NCI Yeast Anticancer Drug Screen. Data for the mec2-1 strain (AID 157); details: S. cerevisiae mec2-1 strain, at 50.0 µM, stronger effect = higher value
Procedure, shortened: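 Compounds were applied to mec2-1 yeast cells. Their growth was then compared with that of vehicle-treated cultures to give growth inhibition.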

[3] = NCI Yeast Anticancer Drug Screen. Data for the sgs1 mgt1 strain (AID 161);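 also: 0% = growth of cultures given vehicle only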; details: S. cerevisiae sgs1 mgt1 strain, at 50.0 µM, stronger effect = higher value
Procedure, shortened: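 This yeast growth screen uses a strain with defined DNA-repair lesions; compound-treated growth is compared with vehicle-treated growth.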

[4] = NCI Yeast Anticancer Drug Screen. Data for the cln2 rad14 strain (AID 165);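 also: 0% = growth equal to vehicle treated cultures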; details: S. cerevisiae cln2 rad14 strain, at 50.0 µM, stronger effect = higher value
Procedure, shortened: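 Strain: cln2 rad14 yeast, altered in cell cycle control and DNA damage repair. Read-out: growth inhibition vs vehicle.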

[5] = NCI Yeast Anticancer Drug Screen. Data for the bub3 strain (AID 167); details: S. cerevisiae bub3 mutant strain, at 50.0 µM, stronger effect = higher value
Procedure, shortened: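 Yeast carrying a defined mutation is treated with each compound, and growth is compared with that of vehicle-exposed cells to give inhibition.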

[6] = NCI Yeast Anticancer Drug Screen. Data for the mlh1 rad18 strain (AID 175); details: S. cerevisiae mlh1 rad18 strain growth inhibition; at 50.0 µM; stronger effect = higher value
Procedure, shortened: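 A repair-deficient yeast strain is exposed to test compound, and growth is scored relative to vehicle-treated controls.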

Measured: growth inhibition

CSCNC(=O)Nc1ccccc1
inactive: [1] 30.4% | [2] 33.9% | [3] 19.1% | [4] 0.25% | [5] 15% | [6] 8.9%

CSC(=S)S(=O)(=O)C12CC3CC(CC(C3)C1)C2
active: [1] 90.5% | [2] 93.2% | [3] 89.5% | [4] 90% | [5] 86.5% | [6] 92.6%

O=[N+]([O-])c1ccc(OS(=O)(=O)c2ccccc2)cc1
inactive: [1] -3.25% | [2] 7.9% | [3] -5.35% | [4] -3.95% | [5] 4.05% | [6] 9.65%

CCCCCCCCCC(CC(OC)OCC)OC (stereo not drawn)
inactive: [1] 10.7% | [2] 4.25% | [3] 5.9% | [4] -13.8% | [5] -2.7% | [6] -24.6%

O=C1C(=Cc2cccc(O)c2)N=C(c2ccccc2)N1n1c(-c2ccccc2)nc2ccccc2c1=O
inactive: [1] -14.3% | [2] 5.15% | [3] 25.8% | [4] 14.7% | [5] -1.75% | [6] 11.9%

CCOC(=O)C(=O)C(C(=O)c1ccccn1)c1nc2n(c1O)C(=N)N=N2 (stereo not drawn)
inactive: [1] -4.1% | [2] 4.4% | [3] -3.1% | [4] -0.25% | [5] -5.35% | [6] 5.3%

C/C(CC(=O)Nc1ccccn1)=N\c1ccccn1
inactive: [1] 14.2% | [2] -16.5% | [3] -6.6% | [4] -0.35% | [5] 1.95% | [6] 9.95%

CC1=CC(=C(C#N)C#N)c2ccccc2N1C
inactive: [1] 1.1% | [2] 4.35% | [3] -8.8% | [4] 3.75% | [5] 14.6% | [6] 1.85%

Oc1ccc2ccccc2c1Br
inactive: [1] 45.9% | [2] 55.5% | [3] 40.2% | [4] 26.1% | [5] 44.2% | [6] 35.6%

O=C1NC(Cc2ccccc2)C(=O)N2CCCC12 (stereo not drawn)
inactive: [1] 2.55% | [2] -6.75% | [3] -12.2% | [4] -18.1% | [5] -1.15% | [6] 3.35%

Cc1ccc(C(=O)/C=C/c2ccc3c(c2)OCO3)c(C)c1
inactive: [1] 39.9% | [2] 21.8% | [3] 52.6% | [4] -6.7% | [5] 47.5% | [6] 33.3%

CCOC(=O)Cc1csc(NC(NC(=O)OCC)(C(=O)OCC)C(F)(F)F)n1 (stereo not drawn)
inactive: [1] 2.4% | [2] -0.3% | [3] -17.9% | [4] -4.2% | [5] -12.3% | [6] -6.25%

COc1ccc(/C=C/C(=O)c2ccccc2)cc1
inactive: [1] 25.7% | [2] -18.1% | [3] -12.6% | [4] 2.25% | [5] -28.9% | [6] 4.9%

COC(=O)C1C2CC3C1C3C2C(=O)OC (stereo not drawn)
inactive: [1] -14.2% | [2] -8.2% | [3] -4.45% | [4] 19.6% | [5] -14.6% | [6] -18.6%

OC1COCOC1C(O)C1OCOCC1O (stereo not drawn)
inactive: [1] 3% | [2] 9.8% | [3] 7.85% | [4] 4.3% | [5] -6.15% | [6] 1.75%

CC1CCCCCN1CCC(=O)c1ccccc1 (stereo not drawn)
inactive: [1] 17.9% | [2] 25.1% | [3] 17.9% | [4] 19.2% | [5] 32.6% | [6] 8.65%

COC(=O)C1=C(C(=O)OC)C(C)(C)N=N1
inactive: [1] 14.2% | [2] 6.65% | [3] 12.7% | [4] -1.65% | [5] 16.1% | [6] 3.45%

Cc1ccccc1NC(=O)Cc1csc2[n+]1C(=O)/C(=C\c1ccc3c(c1)OCO3)S2
inactive: [1] 22.9% | [2] 7.6% | [3] 17.9% | [4] 3% | [5] 11.2% | [6] 7%

O=c1[nH]cc(N=Cc2ccccc2O)c(=O)[nH]1.[Cl][Pt]
inactive: [1] 24.9% | [2] 9.05% | [3] 39% | [4] 3.35% | [5] 3.2% | [6] 0.4%

O=C1CN(/C=C(\c2ccccc2)S(=O)Cc2ccccc2)C(=S)N1 (stereo not drawn)
inactive: [1] -19.9% | [2] -29.5% | [3] -28.4% | [4] -7.7% | [5] 0% | [6] -24.2%

CN(C)CCCN=c1c2ccccc2n(C)c2[nH]c(=O)n(C)c(=O)c12
inactive: [1] -32.1% | [2] -0.75% | [3] -16.2% | [4] -9.2% | [5] 0.05% | [6] -6.85%

CCOc1ccc2nc(NC(=O)C(=O)C(C(=O)c3ccccc3-c3ccccc3)C3OC(=O)c4ccccc43)sc2c1 (stereo not drawn)
inactive: [1] -18.7% | [2] 23.9% | [3] -19% | [4] 23.1% | [5] -32.1% | [6] -28.6%

CSc1nc2nc(C)[nH]c2c(=O)[nH]1
inactive: [1] 9.8% | [2] 5.45% | [3] -4.45% | [4] 41% | [5] 9.8% | [6] 7.6%

CCCC(CN1CCCCC1)C(OC(=O)c1ccc(N)cc1)C(F)(F)F (stereo not drawn)
inactive: [1] -14.2% | [2] -13.7% | [3] 24.1% | [4] -30.8% | [5] 67.5% | [6] 22.4%

CC(Cc1ccccc1)NC(=O)CCCN1C(=O)c2ccccc2C1=O (stereo not drawn)
inactive: [1] -2.55% | [2] 1% | [3] -10.7% | [4] -37.8% | [5] 6.4% | [6] -5.15%

Cc1ccc(-c2c(C#N)c(-c3ccccc3)n(NS(=O)(=O)c3ccccc3)c(=O)c2C#N)cc1
inactive: [1] 42.1% | [2] 49.8% | [3] 47.1% | [4] 51.2% | [5] 49.6% | [6] 51.1%

CC(=O)c1sc2c(c1OC(=O)c1cccs1)c(=O)n(-c1ccccc1)c(=S)n2-c1ccccc1
inactive: [1] 22.2% | [2] -4.25% | [3] 10.3% | [4] -15.1% | [5] 23.4% | [6] 3.9%

O=C1CSC(c2ccc(C(F)(F)F)cc2)N1c1nncs1 (stereo not drawn)
inactive: [1] -1.2% | [2] -3.5% | [3] 29% | [4] -1.45% | [5] 12.6% | [6] 24.2%

CC(OP(=O)(O)O)C(N)C(=O)O (stereo not drawn)
inactive: [1] 0.4% | [2] -34% | [3] -44.9% | [4] -39.1% | [5] -19.9% | [6] -5.2%

C=CC1(C)C(C)=C(C)C(C)=C1C
inactive: [1] 11.1% | [2] -4.2% | [3] -13.7% | [4] 18% | [5] -2% | [6] 9.4%

O=C(NNC(=O)c1cccc(F)c1)c1ccccc1
inactive: [1] -25.8% | [2] -4.25% | [3] -22.9% | [4] -6.05% | [5] -12.8% | [6] 5.2%

Nc1nc(N)nc(-c2ccco2)n1
inactive: [1] -15.1% | [2] -6.6% | [3] -27.1% | [4] -81.8% | [5] -0.85% | [6] -5.2%

Cc1ccc(S(=O)(=O)OCC(F)(F)C(F)(F)C(F)(F)CO)cc1
inactive: [1] 19.1% | [2] 3.3% | [3] 22.2% | [4] -15.6% | [5] 3.85% | [6] -15.5%

C/C(CC/C(C)=N/NC(N)=O)=N/NC(N)=O
inactive: [1] 1.7% | [2] -3.5% | [3] -9.85% | [4] 0.55% | [5] 21.9% | [6] -9.2%

CC(C)=C1OC(=O)C1(C)C
inactive: [1] -5.75% | [2] 15.7% | [3] 1.5% | [4] 17.4% | [5] 5.5% | [6] -12.6%

CCOC(=O)/C=C1\CONC(c2ccc(OC)cc2)=N1
inactive: [1] -9.1% | [2] -5.3% | [3] -12.4% | [4] -19.2% | [5] 3.4% | [6] 2%

O=c1c2cc(S(=O)(=O)Nc3c(Cl)cccc3Cl)ccc2ncn1NS(=O)(=O)c1ccc2ccccc2c1
inactive: [1] -21.8% | [2] -8.6% | [3] -12.4% | [4] 10.4% | [5] -7.9% | [6] -3.75%

CCCOC(=O)C(O)Cc1ccccc1 (stereo not drawn)
inactive: [1] -26.9% | [2] 18.2% | [3] 5.95% | [4] -0.35% | [5] -11.1% | [6] -34.3%
